For 39 molecules, Potency results are on record in PubChem BioAssay (Tox21).

Structures are written as SMILES. Values joined by “and” are separate entries in the source; they are usually repeats but may differ in a detail not shown here. Equal values may be shown once. Results filed as inconclusive are left out. Entries that show only a call come without a potency. Where a structure was tested more than once in an assay, its records may differ in their call. Active and inactive are the calls of the source. The call rests on the fitted dose curve; in most records, active means well fitted curve in the direction sought with a large enough effect in the repeat runs; inconclusive means weak or mixed curves; inactive means no such curve, though single readings can be large; an effect the other way counts as inactive or inconclusive.
Potency means the concentration at half of the fitted maximal effect.

Tested on in one assay: not listed separately
The assay can be described thus: qHTS assay to identify small molecule agonists of the constitutive androstane receptor (CAR) signaling pathway - cell viability counter screen (AID 1224836). Further: nearly all actives have a fitted effect of over 45% in size. The conditions noted are these: HepG2-CYP2B6-hCAR viability, CellTiter-Fluor, 23 h, PK11195 added to every well; series mostly up to 92.4 µM. An outline of the steps: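 Double-stable HepG2 hepatoma cells (hCAR plus CYP2B6-2.2kb) are treated for 23 h at 37 C with test compounds in 15-point concentration series. PK11195 at 0.75 uM final is co-added. Cell viability is quantified by CellTiter-Fluor.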
On the technique in general: qHTS replaces the single test concentration by a dilution series.
Consider `CCOCCOCCO`, for which the Potency result is “inactive”.

As to `C/C=C/C(=O)O`, the Potency entry is “inactive”.

For `O=C(Nc1ccc([N+](=O)[O-])cc1Cl)c1cc(Cl)ccc1O`, the Potency is 6.86 µM (active) and 4.61 µM (active).

As to `O=CCc1ccccc1`, the Potency result is “inactive”.

Regarding `COC(=O)c1ccccc1`, the Potency entry was “inactive”.

On to `Nc1ccc(S(=O)(=O)Nc2cnc3ccccc3n2)cc1`, for which the Potency entry is “inactive”.

As to `CN(C)CCN(Cc1cccs1)c1ccccn1`, the Potency entry is “inactive”.

As to `c1cc(N(CC2CO2)CC2CO2)ccc1OCC1CO1` (stereo not drawn), the Potency was 61.1 µM (active).

For the molecule `Cc1c(C(N)=O)cc([N+](=O)[O-])cc1[N+](=O)[O-]`, the Potency entry was “inactive”.

In the case of `CN(C)c1nc(N(C)C)nc(N(C)C)n1`, the Potency result was “inactive”.

For the molecule `Cc1cccc([N+](=O)[O-])c1C`, the Potency result was “inactive”.

Turning to `CC(C)=CCC/C(C)=C\CO`, the Potency result is “inactive”.

For `Cc1ncc[nH]1`, the Potency result was “inactive”.

As for `CCCCCCCCCC(=O)OC`, the Potency result was “inactive”.

Turning to `C[Si](C)(C)O[Si](C)(C)C`, the Potency result was “inactive”.

For the molecule `C=C(C)C1CC=C(C)CC1` (stereo not drawn), the Potency entry was “inactive”.

`C#C[C@]1(O)CC[C@H]2[C@@H]3CCC4=Cc5oncc5C[C@]4(C)[C@H]3CC[C@@]21C`: the Potency result is “inactive”.

Regarding `Oc1ccc(O)cc1`, the Potency entry is “inactive”.

With `COc1ccc(C(=O)CC(=O)c2ccc(C(C)(C)C)cc2)cc1`, the Potency result is “inactive”.

As to `CC(C)=CCCC(C)CCO` (stereo not drawn), the Potency result was “inactive”.

With `c1ccc2c(c1)c1cccc3ccc4cccc2c4c31`, the Potency entry is “inactive”.

As for `C[C@]12CCC(=O)C=C1CC[C@@H]1[C@@H]2C(=O)C[C@@]2(C)[C@H]1CC[C@]2(O)C(=O)CO`, the Potency result is “inactive”.

For the molecule `OC1CCCCCCCCCCC1`, the Potency entry was “inactive”.

As to `NNc1ccc(C(=O)O)cc1`, the Potency entry was “inactive”.

In the case of `O=C=Nc1ccc(Cc2ccc(N=C=O)cc2)cc1`, the Potency entry was “inactive”.

Turning to `O=S(=O)(O)c1ccc(O)cc1`, the Potency result was “inactive”.

Tested on in a further assay: not listed separately
As to the kind of experiment: qHTS assay to identify small molecule antagonists of the constitutive androstane receptor (CAR) signaling pathway - cell viability counter screen (AID 1224837). Further: nearly all actives have a fitted effect of over 45% in size. The note with it: HepG2-CYP2B6-hCAR viability, CellTiter-Fluor, 23 h, co-treated with 50 nM CITCO; series mostly up to 92.4 µM. An outline of the steps: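 To flag cytotoxic false antagonists, HepG2 hCAR/CYP2B6-2.2kb cells were treated 23 hr with 15-concentration compound series and 50 nM CITCO at 37 C/5% CO2; CellTiter-Fluor fluorescence was the measured end point.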
For `CCOCCOCCO`, the Potency entry is “inactive”.

As for `C/C=C/C(=O)O`, the Potency result is “inactive”.

Take `O=C(Nc1ccc([N+](=O)[O-])cc1Cl)c1cc(Cl)ccc1O`: the Potency is 5.45 µM (active) and 3.26 µM (active).

Take `COC(=O)CCC(=O)OC`: the Potency entry is “inactive”.

On to `O=CCc1ccccc1`, for which the Potency result is “inactive”.

Turning to `COC(=O)c1ccccc1`, the Potency result was “inactive”.

As to `CC(C)OC=O`, the Potency entry is “inactive”.

For the molecule `Nc1ccc(S(=O)(=O)Nc2cnc3ccccc3n2)cc1`, the Potency result was “inactive”.

For the molecule `O=C(O)c1ccccc1Nc1cccc(C(F)(F)F)c1`, the Potency entry is “inactive”.

As to `CN(C)CCN(Cc1cccs1)c1ccccn1`, the Potency entry is “inactive”.

For `c1cc(N(CC2CO2)CC2CO2)ccc1OCC1CO1` (stereo not drawn), the Potency was 54.5 µM (active).

Take `CCC(C)(O)CCCC(C)C` (stereo not drawn): the Potency entry was “inactive”.

As for `Cc1c(C(N)=O)cc([N+](=O)[O-])cc1[N+](=O)[O-]`, the Potency entry was “inactive”.

On to `O=C(COc1ccc(Cl)cc1)N1CCN(Cc2ccc3c(c2)OCO3)CC1`, for which the Potency entry is “inactive”.

As to `CN(C)c1nc(N(C)C)nc(N(C)C)n1`, the Potency entry is “inactive”.

Take `Cc1cccc([N+](=O)[O-])c1C`: the Potency result is “inactive”.

For the molecule `CC(C)=CCC/C(C)=C\CO`, the Potency result was “inactive”.

Take `Cc1ncc[nH]1`: the Potency entry is “inactive”.

Take `O=CCCCC=O`: the Potency result was “inactive”.

As to `CCCCCCCCCC(=O)OC`, the Potency result is “inactive”.

For the molecule `CCCc1c(OCCCCc2nn[nH]n2)ccc(C(C)=O)c1O`, the Potency result was “inactive”.

Take `C[Si](C)(C)O[Si](C)(C)C`: the Potency result is “inactive”.

Turning to `C=C(C)C1CC=C(C)CC1` (stereo not drawn), the Potency entry was “inactive”.

Take `C#C[C@]1(O)CC[C@H]2[C@@H]3CCC4=Cc5oncc5C[C@]4(C)[C@H]3CC[C@@]21C`: the Potency result was “inactive”.

As to `Oc1ccc(O)cc1`, the Potency result was “inactive”.

With `COc1ccc(C(=O)CC(=O)c2ccc(C(C)(C)C)cc2)cc1`, the Potency entry was “inactive”.

`CC(C)=CCCC(C)CCO` (stereo not drawn): the Potency result is “inactive”.

Consider `c1ccc2c(c1)c1cccc3ccc4cccc2c4c31`, for which the Potency result was “inactive”.

On to `C[C@]12CCC(=O)C=C1CC[C@@H]1[C@@H]2C(=O)C[C@@]2(C)[C@H]1CC[C@]2(O)C(=O)CO`, for which the Potency entry was “inactive”.

Consider `OC1CCCCCCCCCCC1`, for which the Potency entry is “inactive”.

For the molecule `CC(=O)C1(C)CC2=C(CCCC2(C)C)CC1C` (stereo not drawn), the Potency entry was “inactive”.

Consider `C=CC(C)(CCC=C(C)C)OC(C)=O` (stereo not drawn), for which the Potency entry was “inactive”.

As for `NNc1ccc(C(=O)O)cc1`, the Potency result was “inactive”.

As for `CC(=O)c1ccccn1`, the Potency entry is “inactive”.

As for `COC(C)COC(C)COC(C)CO` (stereo not drawn), the Potency entry was “inactive”.

For the molecule `O=C=Nc1ccc(Cc2ccc(N=C=O)cc2)cc1`, the Potency entry was “inactive”.

Turning to `COc1ccc(OC)c(C(O)CNC(=O)CN)c1` (stereo not drawn), the Potency entry is “inactive”.

As for `O=S(=O)(O)c1ccc(O)cc1`, the Potency entry is “inactive”.

As to `CC(=O)CC/C=C(\C)CCC=C(C)C`, the Potency entry is “inactive”.

A further assay deals with Nuclear receptor subfamily 1 group I member 3 (Homo sapiens) (UniProt Q14994). As to the kind of experiment: qHTS assay to identify small molecule antagonists of the constitutive androstane receptor (CAR) signaling pathway (AID 1224838). Further: nearly all actives have a fitted effect of over 40% in size. The note with it: HepG2-CYP2B6-hCAR luciferase, CITCO-stimulated, 24 h; series mostly up to 92.4 µM. An outline of the steps: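 Human hepatoma HepG2 cells expressing hCAR and a CYP2B6 promoter (2.2 kb) luciferase construct; compound titration (15 points) with 50 nM CITCO final, 24 h at 37 C/5% CO2; luminescence via ONE-Glo after 30 min at room temperature.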
Nuclear receptor subfamily 1 group I member 3 (Homo sapiens), sequence (Q14994 whole entry, looked up): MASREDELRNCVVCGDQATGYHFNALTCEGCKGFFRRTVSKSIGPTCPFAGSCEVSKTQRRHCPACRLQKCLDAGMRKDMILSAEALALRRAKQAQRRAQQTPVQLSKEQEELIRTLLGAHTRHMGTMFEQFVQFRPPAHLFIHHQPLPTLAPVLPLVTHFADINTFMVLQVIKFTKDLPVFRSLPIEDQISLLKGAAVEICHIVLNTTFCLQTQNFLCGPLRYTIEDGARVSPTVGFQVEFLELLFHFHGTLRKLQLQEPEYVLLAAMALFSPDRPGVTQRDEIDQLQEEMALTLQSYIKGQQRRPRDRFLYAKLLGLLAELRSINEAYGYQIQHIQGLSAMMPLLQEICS
`O=C(Nc1ccc([N+](=O)[O-])cc1Cl)c1cc(Cl)ccc1O`: the Potency result was “inactive and 4.11 µM (active)”.

Regarding `COC(=O)CCC(=O)OC`, the Potency result was “inactive”.

Turning to `O=CCc1ccccc1`, the Potency result was “inactive”.

For the molecule `CC(C)OC=O`, the Potency entry is “inactive”.

For `Nc1ccc(S(=O)(=O)Nc2cnc3ccccc3n2)cc1`, the Potency result was “inactive”.

`O=C(O)c1ccccc1Nc1cccc(C(F)(F)F)c1`: the Potency result is “inactive”.

`c1cc(N(CC2CO2)CC2CO2)ccc1OCC1CO1` (stereo not drawn): the Potency is 68.6 µM (active).

In the case of `CCC(C)(O)CCCC(C)C` (stereo not drawn), the Potency entry is “inactive”.

Consider `Cc1c(C(N)=O)cc([N+](=O)[O-])cc1[N+](=O)[O-]`, for which the Potency result was “inactive”.

Regarding `O=C(COc1ccc(Cl)cc1)N1CCN(Cc2ccc3c(c2)OCO3)CC1`, the Potency entry was “inactive”.

In the case of `CN(C)c1nc(N(C)C)nc(N(C)C)n1`, the Potency entry is “inactive”.

As to `Cc1cccc([N+](=O)[O-])c1C`, the Potency entry was “inactive”.

Take `O=CCCCC=O`: the Potency result was “inactive”.

As to `CCCCCCCCCC(=O)OC`, the Potency entry was “inactive”.

Turning to `CCCc1c(OCCCCc2nn[nH]n2)ccc(C(C)=O)c1O`, the Potency entry is “inactive”.

As to `C=C(C)C1CC=C(C)CC1` (stereo not drawn), the Potency result was “inactive”.

`C#C[C@]1(O)CC[C@H]2[C@@H]3CCC4=Cc5oncc5C[C@]4(C)[C@H]3CC[C@@]21C`: the Potency entry is “inactive”.

Regarding `Oc1ccc(O)cc1`, the Potency result is “inactive”.

With `COc1ccc(C(=O)CC(=O)c2ccc(C(C)(C)C)cc2)cc1`, the Potency entry is “inactive”.

In the case of `c1ccc2c(c1)c1cccc3ccc4cccc2c4c31`, the Potency result is “inactive”.

For the molecule `C[C@]12CCC(=O)C=C1CC[C@@H]1[C@@H]2C(=O)C[C@@]2(C)[C@H]1CC[C@]2(O)C(=O)CO`, the Potency entry is “inactive”.

For `OC1CCCCCCCCCCC1`, the Potency entry is “inactive”.

Consider `CC(=O)C1(C)CC2=C(CCCC2(C)C)CC1C` (stereo not drawn), for which the Potency entry was “inactive”.

Regarding `C=CC(C)(CCC=C(C)C)OC(C)=O` (stereo not drawn), the Potency result was “inactive”.

Turning to `CC(=O)c1ccccn1`, the Potency entry is “inactive”.

For `COC(C)COC(C)COC(C)CO` (stereo not drawn), the Potency entry is “inactive”.

Consider `COc1ccc(OC)c(C(O)CNC(=O)CN)c1` (stereo not drawn), for which the Potency entry is “inactive”.

Turning to `CC(=O)CC/C=C(\C)CCC=C(C)C`, the Potency result is “inactive”.
